Assay outcomes (PubChem BioAssay)
m5-HT2A agonist: mouse Htr2a agonists via beta-arrestin recruitment, primary screen, cell-based, luminescence. 5-hydroxytryptamine receptor 2A (Mus musculus), P35363. CHO-K1 mHTR2A beta-arrestin complementation; percent of 30 µM serotonin response. activation, % at 7.6 µM. 0.66% of 360,000 active. AID 624169, 2012;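 active = activation above a run cutoff, the mean activation of all tested compounds plus 3 SD, cut at about 14% in these data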
ABHD5-PLIN5 inh: ABHD5-PLIN5 interaction inhibitors, primary screen, cell lysate, split luciferase complementation, luminescence; Perilipin-5 (Homo sapiens) + 1-acylglycerol-3-phosphate O-acyltransferase ABHD5 (Homo …; 0.78% of 360,000 active; Split G. princeps luciferase complementation, 4 h; inhibition, % at 4 µM; AID 602281, 2012;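 active = inhibition above the mean inhibition across every tested compound plus 3 SD, cut at about 22% in these data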
Granule exo inh: LAMP-1 surface exposure blockers, TALL-104 cells – cell-based, flow cytometry, MLPCN library, primary screen | TALL-104 LAMP-1 surface exposure; cells stimulated with thapsigargin and PMA | inhibition, % at 10 µM | 0.66% of 360,000 active | AID 651702, 2012;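 active = inhibition above about 55%, limit read from the data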
NTR1 agonist: agonists of human NTR1, primary screen, imaging, U2OS cells, beta-arrestin-GFP, high content; Neurotensin receptor type 1 (Homo sapiens), P30989; NTR1-U2OS beta-arrestin-GFP spot imaging, agonist mode; activation, % at 20 µM; 0.17% of 330,000 active;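 active = activation at or above 40% of the spot to cytoplasm intensity ratio, with at least 20 cells analyzed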
B2AR ag: beta2AR agonists driving receptor internalization, primary screen, cell-based, FAP fluorogen, flow cytometry; response, % (no concentration beside the values); Am2.2-beta2AR cells; 0.43% of 340,000 active; Beta-2 adrenergic receptor (Homo sapiens), P07550; AID 504454, 2011;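 active = response above a set limit, near 3 SD of response in nonfluorescent compounds, cut at about 42% in these data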
Target sequence (P07550 whole entry, looked up): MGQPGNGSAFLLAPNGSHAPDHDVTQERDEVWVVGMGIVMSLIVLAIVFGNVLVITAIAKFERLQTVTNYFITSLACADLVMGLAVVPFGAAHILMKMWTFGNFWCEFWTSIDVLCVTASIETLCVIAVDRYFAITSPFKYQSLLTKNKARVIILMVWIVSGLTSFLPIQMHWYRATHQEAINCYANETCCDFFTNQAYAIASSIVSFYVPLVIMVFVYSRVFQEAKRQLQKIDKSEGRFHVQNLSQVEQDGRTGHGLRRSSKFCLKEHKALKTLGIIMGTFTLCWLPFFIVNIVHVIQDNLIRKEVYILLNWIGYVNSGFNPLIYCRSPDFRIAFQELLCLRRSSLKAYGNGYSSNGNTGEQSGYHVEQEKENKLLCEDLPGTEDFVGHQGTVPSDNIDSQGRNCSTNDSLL
OPRM1 ag: OPRM1 agonists via beta-arrestin recruitment, confirmation, counter-screen for mouse HTR2A agonist project, cell-based, luminescence, single concentration. shares compounds with m5-HT2A agonist. activation, % at 9.3 µM. 5.3% of 2,300 active. U2OS OPRM1 beta-arrestin PathHunter; DMSO 0%, DAMGO 9.3 µM 100%. AID 624380, 2012;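 active = mean activation above the mean of DMSO-only wells plus 3 SD, cut at about 0.5% in these data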
HTR2A ag conf: mouse HTR2A agonists, beta-arrestin recruitment, confirmation, cell-based, luminescence, CHO-K1 PathHunter, triplicate | shares compounds with m5-HT2A agonist | DMSO 0%, 30 µM serotonin 100% | activation, % at 7.6 µM | 19% of 2,300 active | AID 624381, 2012;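 active = mean activation across triplicates above the hit threshold derived in the original primary screen, cut at about 15% in these data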
Each line names hits and unclear results; the compound was inactive in the other large screens (follow-up assays come after a bar, where shown). The list is not random: actives were taken first. Their share in the collection is about 2.3%.

CC1CCCCN1CCNC(=O)C1CCN(S(=O)(=O)N2CCCCC2)CC1 (configuration not stated)	m5-HT2A agonist 15 | OPRM1 ag inactive | HTR2A ag conf inactive
COc1ccc(OCC(O)CN(CCO)CC(O)Cn2ccc3ccccc32)cc1 (configuration not stated)	none
Cc1cc(-c2onc(C)c2C(=O)Oc2ccc(Cl)cc2)no1	m5-HT2A agonist 19 | OPRM1 ag inactive | HTR2A ag conf inactive
C=CCOc1ccc(C2/C(=C(/O)c3ccc(OC)cc3)C(=O)C(=O)N2CCN2CCNCC2)cc1 (configuration not stated)	none
O=C(CSc1nc2nn(-c3ccccc3)c(=O)c-2c2n1CCCCC2)Nc1cccc(F)c1	none
COc1ccc(C(=O)Nc2cccc([N+](=O)[O-])c2)cc1Br	none
O=C(Nc1ccc2c(c1)OCO2)c1c[nH]c(=O)n(-c2ccc(F)cc2)c1=O	m5-HT2A agonist 15 | OPRM1 ag inactive | HTR2A ag conf inactive
O=C(CCS(=O)(=O)c1ccccc1)N1CCN(c2ccccc2)CC1	none
Cc1cc(OC(C)C(=O)NCC2CCCO2)cc(C)c1Cl (configuration not stated)	m5-HT2A agonist 15 | OPRM1 ag inactive | HTR2A ag conf inactive
CC(C)C(NS(=O)(=O)c1ccccc1F)C(=O)N1CCc2ccccc2C1 (configuration not stated)	none
Cc1cccc(C)c1NC(=O)NN=C1CCCCC1	m5-HT2A agonist 16 | OPRM1 ag inactive | HTR2A ag conf inactive
O=C(C[n+]1cc(-c2ccc(F)cc2)n2c1CCC2)Nc1nc(-c2ccc(F)cc2)cs1	none
CC(C)c1ccc([C@@H]2O[C@H](C)CC3=C2C(=O)OC(C)(C)O3)cc1	none (no result: NTR1 agonist, B2AR ag)
CCOC(=O)CSc1nc2sc(C)c(C)c2c(=O)[nH]1	none
CC(NC(=O)Nc1ccc(Cl)cc1)C1CCCO1 (configuration not stated)	none
c1ccc(OCCN2CCNCC2)cc1	none (no result: NTR1 agonist)
C=CCSc1nnc(NC(=O)CN2C(=O)NC3(CCCC3)C2=O)s1	none
CC(=O)c1ccc(N2CCN(C(=O)c3cc(-c4ccncc4)nc4ccc(Cl)cc34)CC2)cc1	m5-HT2A agonist 15 | OPRM1 ag inactive | HTR2A ag conf inactive
Nc1nc(CN2CCN(c3ccccn3)CC2)nc(Nc2ccc(Cl)cc2)n1	m5-HT2A agonist 15 | OPRM1 ag inactive | HTR2A ag conf 73
Cc1cc(C=O)c(C)n1-c1ccc(N2CCOCC2)cc1	m5-HT2A agonist 16 | OPRM1 ag inactive | HTR2A ag conf inactive
COc1ccc(CCNc2nc(-c3cccnc3)nc3ccccc23)cc1OC	none
Cc1nn(C)cc1C(=O)Nc1ccc2c(c1)OCCO2	none
O=S(=O)(c1ccc2nnn(O)c2c1)N1CCCCC1	m5-HT2A agonist 20 | OPRM1 ag inactive | HTR2A ag conf inactive
O=[N+]([O-])c1ccc2ncnc(N3CCN(Cc4ccc5c(c4)OCO5)CC3)c2c1	m5-HT2A agonist 31 | OPRM1 ag inactive | HTR2A ag conf 73
Cc1csc(NC(=O)C2CCCN(S(=O)(=O)c3ccc4c(c3)oc(=O)n4C)C2)n1 (configuration not stated)	m5-HT2A agonist 21 | OPRM1 ag inactive | HTR2A ag conf inactive
Cc1ccc(SCc2cc(=O)[nH]c(N3CCN(Cc4ccccc4)CC3)n2)cc1	m5-HT2A agonist 18 | OPRM1 ag inactive | HTR2A ag conf inactive
COc1ccc(COC[B-](F)(F)F)cc1	none (no result: NTR1 agonist, B2AR ag)
CN1CCN(c2ncnc3c2ncn3[C@H]2CN(Cc3ccncc3)C[C@@H](CO)O2)CC1	m5-HT2A agonist 15 (no result: NTR1 agonist, B2AR ag) | HTR2A ag conf inactive
CCN(Cc1ccccc1)C(=O)Cn1cc(S(=O)(=O)NC)c(S(=O)(=O)NC)c1	m5-HT2A agonist 16 | OPRM1 ag inactive | HTR2A ag conf inactive
O=C(Nc1cc(S(=O)(=O)N2CCOCC2)ccc1N1CCOCC1)c1cccs1	none
COCC(=O)N(C)CC1CCCN(CCc2ccccc2OC)C1 (configuration not stated)	none
CCOC(=O)c1nn2c(C(F)(F)F)cc(-c3ccc(OC)cc3)nc2c1Br	none
O=C(c1ccccc1)c1coc2c1C(=O)c1ccccc1C2=O	none
O=[N+]([O-])c1cccnc1N1CCN(Cc2ccc3c(c2)OCO3)CC1	m5-HT2A agonist 29 | OPRM1 ag inactive | HTR2A ag conf 68
Cc1cc(/C=C(\C#N)C(=O)NC2CCCCCC2)c(C)n1C	m5-HT2A agonist 18 | OPRM1 ag inactive | HTR2A ag conf inactive
CCOC(=O)CNC(=S)N(CCCN1CCCC1)Cc1cccs1	m5-HT2A agonist 29 | OPRM1 ag inactive | HTR2A ag conf inactive
COc1cccc(CN2CCN(c3ncccn3)CC2)c1OC	m5-HT2A agonist 25 | OPRM1 ag inactive | HTR2A ag conf 81
CC(C)c1ccc(N(CC(=O)NCc2ccco2)C(=O)CCC(=O)Nc2ccccn2)cc1	none
Cc1ccc(NC(=O)COC(=O)c2ccc(OCc3c(C)noc3C)cc2)cc1S(=O)(=O)N1CCOCC1	none
C=C1/C=C(\C)C(C)(O)CC(O)CC(=O)C(O)C(O)C(C)CC(C)OC(=O)/C(C)=C/CC/C=C/C(OC)C(O)CC(C)C1 (configuration not stated)	none
COc1ccc(/C=C(/C#N)C(=O)NC2CCCCC2)cc1Br	none
COc1cc(/C=N/NC(=O)CC(=O)NC2CCCCC2)ccc1O	m5-HT2A agonist 16 | OPRM1 ag 0.9 | HTR2A ag conf inactive
COc1ccc(NC(=O)c2cc(-c3ccccc3Cl)on2)cc1	none
O=C(/C=C/c1ccc([N+](=O)[O-])cc1)N1CCN(S(=O)(=O)c2ccccc2)CC1	m5-HT2A agonist 18 | OPRM1 ag inactive | HTR2A ag conf inactive
OC[C@@H]1CN(Cc2ccccc2)C[C@H](n2cnc3c(Nc4ccccc4)ncnc32)O1	none (no result: NTR1 agonist, B2AR ag)
O=C(CSc1ccc2ccccc2c1)NCCc1ccc(O)c(O)c1	m5-HT2A agonist 31 | OPRM1 ag inactive | HTR2A ag conf 101
O=C(Cn1cnc2ccccc2c1=O)N1CCN(Cc2ccc3c(c2)OCO3)CC1	m5-HT2A agonist 15 | OPRM1 ag inactive | HTR2A ag conf 47
